In all, about 2,700 sequences were measured (“arbitrary fluorescence units”: median about 4,100, highest 2% from about 54,000 on). This is one part of a sample in which the highest values are shown more often than they occur.

In this test the target is T1, ETS1 (UniProt P14921).
T1 sequence: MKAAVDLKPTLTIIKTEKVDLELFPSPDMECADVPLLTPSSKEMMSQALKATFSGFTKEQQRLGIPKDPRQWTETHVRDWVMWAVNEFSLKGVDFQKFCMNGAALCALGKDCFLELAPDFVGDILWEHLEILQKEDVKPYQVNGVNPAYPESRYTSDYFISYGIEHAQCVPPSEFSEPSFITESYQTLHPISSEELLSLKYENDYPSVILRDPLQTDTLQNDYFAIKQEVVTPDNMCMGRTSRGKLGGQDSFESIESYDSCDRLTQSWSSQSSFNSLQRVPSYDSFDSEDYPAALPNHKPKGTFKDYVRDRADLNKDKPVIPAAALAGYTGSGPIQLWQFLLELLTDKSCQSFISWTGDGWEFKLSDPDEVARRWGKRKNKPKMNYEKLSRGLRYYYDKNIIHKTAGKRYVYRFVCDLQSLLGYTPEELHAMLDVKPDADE
In words: ETS1 binding intensity (PBM fluorescence) (arbitrary fluorescence units); higher = stronger binding. Conditions: ETS1 concentration 10 nM. As to the method:
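gcPBM on wild-type 36-bp genomic probes with two neighbouring ETS1 sites (4-24 bp apart). Recombinant human ETS1 (10 nM) was detected with anti-ETS1 antibody fluorescence. Values are medians over 3 replicate spots. The probes sit in constant array flanks that are not printed.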
GCGGTTACTTCCGGTCACTTTCGCCGGAACCTGACT had an ETS1 binding intensity of 86200.
For GGGGCCACTTCCCGGGGCCAGGCAGGAAGCCCGCCC, the ETS1 binding intensity is 3870.
With GCGCCGCCTCAGTTCCGCGGCTTCCGGCCACAGAGT, the ETS1 binding intensity worked out at 8030.
Sequence GTTACTTCCTCTCCCCAGGTCTCTCGGTTTCCTCAT came in with an ETS1 binding intensity of 23600.
On to GGATCAGGAAGTCACGACATGGCGACCATCCTGGCT, for which the ETS1 binding intensity turned out to be 1720.
The sequence TGCGGGGCGGAAGCCGGGGCGTGACTTCCGGCGCCG returned an ETS1 binding intensity of 11600.
To GCCGCCGCGTACTTCCGGCCGGAAGAAAGGGCGGGC belongs 65400.
Sequence ACGTCACTTCCGGCGCCGGGGCTCACTTCCTGGTGC showed an ETS1 binding intensity of 87500.
TTTCTGTCCGTTTCCGACAAACTTCCCGCGCTCTTC registered an ETS1 binding intensity of 2630.
For CTGATAGGGGAAGTGGGAGTTGACAGGATGGTTTAA, the ETS1 binding intensity turned out to be 424.
Then GAGGTGGGGAGGAAGAGCTGCCGGAAGTAGGCGGTG, with 5440.
Consider TGAGCGCCGTGCCTTCCGGGTTCCGCCCTCCTGGGT, for which the ETS1 binding intensity was determined as 1430.
For the sequence CGGGCGGAAAGGGAGCTAGAGCATTCTGGGAAATGG, the ETS1 binding intensity was 178.
In turn, TGCGCCCCGTGCTTCCTGCCATCCTGTGCTCTCTGC came in with an ETS1 binding intensity of 9740.
To CGCGCCGGGTGTTTCCGCTACTTCCCTGCGGCGGGG belongs 7930.
To CATCCTTGGCATTTCCTCTGAGGAAGCTCGCACCCC belongs 3550.
Then CGCCCCTGGGGCTTCCGCGGCGGAAGCCTAGCGTCC, with 824.
Take CGCCGCCGGAAGTGCCTGGCCTCACTTCCGGTCAGA: the ETS1 binding intensity stood at 37200.
In the case of GGCTTCAGGATGCATTGACAATTAAAGGAAGTCAGA, the ETS1 binding intensity came out at 275.
For CAACAGGAAATACATACCTGTCCTGAGAGGAAGCAC, the ETS1 binding intensity stood at 7320.
For CGCTGCTTCCGGGTCTCGGCAAGCACTTCCGGGGTG, the ETS1 binding intensity was 30400.
As for GCTTGGCAGTCAGGAAGGACTTCCTGTTTCTGCTTC, the ETS1 binding intensity is 14400.
Then GGAGGAGGCGGAGGAAACCCGGAAAAGGGGCCGCGC, with 382.
GACAGTTTCCTCTTTCACACTAGAATATCCTGTTGT returned an ETS1 binding intensity of 10900.
Turning to CGCCGCATCCGGTAGCGAGAGTTCAACTTCCTGACT, the ETS1 binding intensity came to 56600.
To CTGCTACAGGAAATCGCTTGTTATTTCCTGTAATGC belongs 10900; to CGTCCCACATCCGCCGACACGCCCCTTCCGGCCTAA, 20000; to ATGTAAAGAGGAAGTGACTCATTCTTCCTGGTGGTG, 3720.
In turn, ACAACCTTTAAACTTCCGGTTTCCTCTGTGCGAGGT displayed an ETS1 binding intensity of 56700.
In the case of GCCCGAGCCGCTTCCGGGTACTTCCGGCGGCCGCGG, the ETS1 binding intensity was 39600.
GAGGGTAACTTCCTGTTTCTGCCTTCCGGGTTTGAG showed an ETS1 binding intensity of 47100.
On to TCAATTTCTCATTTCCCTGGAGGAAGCCCATAAAGT, for which the ETS1 binding intensity was 217.
Regarding TATGTATTTCCTTATTGCAAAGGGCGGAAACGTGTA, the ETS1 binding intensity amounted to 3980.
The sequence GTCACCACATCCTGAGGCTTCTCATTTCCTTTCTAC registered an ETS1 binding intensity of 6290.
With TTCACCCCACCACTTCCTCATCCTGATCTCAGCTCA, the ETS1 binding intensity was determined as 2880.
To CGAGGCGGTCGCGGAAGTAGAGGAAGCCTTCGCGGT belongs 686; to GTTTTCAGTTGCCTTCCGGTTTCCTGCTGTGATAAC, 15800.
GGGCACTTCCGGGGCCGGCGCCCAGAGTTCCGGGAG had an ETS1 binding intensity of 46800.
Then AGACTTCCGTTCTGGCTCTCACTCTAGTTTCCTGGT, with 67500; and CGGCCTCTTCCGCGAGCCCGCGCGCCGGAAGTGGAA, with 5440.
As to AGCAACTTCCGGTGCGCTTAGCGTTACTTCCGGCGC, the ETS1 binding intensity was determined as 116000.
Regarding TTATTCTGTTTCCGGCAGTTTTACTTCCGTTTGTTT, the ETS1 binding intensity is 15900.
As to GGTCCGGAAGGGAGGAGAACACAAGCAGGATATAAC, the ETS1 binding intensity worked out at 860.
Then GAGAGGCAGGAAGAGAGCAGAGCCGGAAGCACAAGG, with 2630.
GAGCACGACTTCCGGCCTGAAAAGGAAGTCTCCTCC: the ETS1 binding intensity came to 89000.
In turn, CAACCGAAAACATCCCGTGCCGGAAGCGCGTCATCG had an ETS1 binding intensity of 4780.
Sequence TGCAAAGCATCCTGGGTGCCAGGCTTCCTGGGGCTT yielded an ETS1 binding intensity of 1890.
Then AGATCGCTGGCTTCCTGTGTTTTTCCTGGACTCAGG, with 14800.
In turn, AGCCCAAGCGCGGAAGAGGGCGGAAGGAGAACCCCT returned an ETS1 binding intensity of 240.
As to GCGGCTTGGGCCTTCCGGCTTTCCGTCCGCCGCGGC, the ETS1 binding intensity came out at 7060.
Take CCGGGAGCTCCGGATGCAGACAGGAAGTGGGCAGGG: the ETS1 binding intensity stood at 9950.
In the case of AAGGGAATCTGGGAAATGTAGTTTCCTGCAATCCAG, the ETS1 binding intensity came out at 540.
In turn, CGGCGGCTGCCGGAAAGCCACTTCCGGCCTGCTCCA registered an ETS1 binding intensity of 25400.
Sequence TTTTATTTCCGGTTCTGAGGACGCCGCGGAAGCGGG gave an ETS1 binding intensity of 78400.
CCCACTTCCGGCAACAAGATAGAGCACTTCCGTCAA returned an ETS1 binding intensity of 77600.
As to CTCTGTGACTTCCTGGAGACTCACTTCCTAGATGAG, the ETS1 binding intensity turned out to be 11300.
With GCGTTACTTCCGGCGCGCGGCGGGCGGAAGTCCGGG, the ETS1 binding intensity was 69700.
On to ACTTGACATTTCCTGCCTCCTGTTTCCTCATCACTC, for which the ETS1 binding intensity was determined as 22500.
As for GCTCCACCTTCCGGCCCATGGACACGGATGCCGAGG, the ETS1 binding intensity worked out at 16100.
To TGAAACAGGAAGTCAGCTTCACAGCAGGAAGCAGAC belongs 16400.
Then GGACAGGGACCGGATGGGAGGGGAAGTCGATGCTTG, with 3430; and TATCTCCTTCCTGTGTAGCATTGACTTTCCTGTCAG, with 14100.
Turning to CCCTCCCCTTCCTGCCTGCCCTTCTTCCGGGGCACC, the ETS1 binding intensity came to 8020.
CCACTTCCGGCATGCGCAGGGACGCACCTTCCGGCT showed an ETS1 binding intensity of 109000.
On to CTGGGCCCTTCCTGCCAGGTTGCACTTCCTGATAGC, for which the ETS1 binding intensity came to 8540.
GGGAGGCGGAAAGGGGCGGGACCACTTCCGGCCTAG came in with an ETS1 binding intensity of 22100.
Turning to TCTCGACTTCCGGTTCACCCAGCATTTCCTCTTCCC, the ETS1 binding intensity worked out at 103000.
Then CTGTCACACAGGAAGACCACACAGGAAGACCAGGTG, with 1320.
ACAGCATCCGGAGCGCCGACGCGGGACCGGAAGTGA: the ETS1 binding intensity amounted to 26000.
With GGACTTCCCAACTAGACAGACCAAATGAGGAAGTTG, the ETS1 binding intensity amounted to 880.
